Laboratory results: PubChem BioAssay AID1159580 (chemical genetic matrix, 2015)
About 2,000 (36%) of roughly 5,500 compounds were called active. About 18% were inconclusive and are not listed. No stated cut-off is given here; in the data, active means normalized growth mostly below about 0.91 (no sharp cut-off); inconclusive means no clear call, values can overlap the other calls; inactive means mostly above about 0.92. The list shows a part of the results.

Assay: chemical genetic growth profiling, strain panel (AID 1159580);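 further: tested at 20 µM; growth read once vehicle control cultures reached saturation at 30 °C; 1 = growth at the plate median or of vehicle wells; lower values mean less growth of the strain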
Conditions: growth OD

Measured: normalized growth

CS(=O)(=O)c1ccc([C@@H](O)[C@@H](CO)NC(=O)C(Cl)Cl)cc1
inactive: S. cerevisiae deletion strains, locus YKL009W, strain mrt4, hits give low values 0.977 | S. cerevisiae deletion strains, locus YKL068W, hits give low values 0.978 | S. cerevisiae deletion strains, locus YKL085W, strain MDH1 (second series), hits give low values 0.988 | S. cerevisiae deletion strains, locus YKL085W, strain MDH1, hits give low values 0.988 | S. cerevisiae deletion strains, locus YKL160W, strain elf1, hits give low values 1.02 | S. cerevisiae deletion strains, locus YKL190W, strain CNB1, hits give low values 0.991 | S. cerevisiae deletion strains, locus YKR001C, strain vps1, hits give low values 0.99 | S. cerevisiae deletion strains, locus YKR026C, strain gcn3, hits give low values 1.03 | S. cerevisiae deletion strains, locus YKR091W, strain srl3, hits give low values 1.01 | S. cerevisiae deletion strains, locus YLL001W, strain dnm1, hits give low values 1 | S. cerevisiae deletion strains, locus YLL026W, hits give low values 1.02 | S. cerevisiae deletion strains, locus YLL041C, strain sdh2, hits give low values 1.02 | S. cerevisiae deletion strains, locus YLR027C, strain aat2, hits give low values 1.01 | S. cerevisiae deletion strains, locus YLR039C, strain RIC1, hits give low values 0.947 | S. cerevisiae deletion strains, locus YLR058C, strain SHM2, hits give low values 0.965 | S. cerevisiae deletion strains, locus YLR102C, strain apc9, hits give low values 0.978 | S. cerevisiae deletion strains, locus YLR113W, strain HOG1, hits give low values 0.998 | S. cerevisiae deletion strains, locus YLR221C, strain rsa3, hits give low values 1.01 | S. cerevisiae deletion strains, locus YLR258W, strain gsy2, hits give low values 1.02 | S. cerevisiae deletion strains, locus YLR262C, strain YPT6 (second series), hits give low values 1.03 | S. cerevisiae deletion strains, locus YLR262C, strain YPT6, hits give low values 0.849 | S. cerevisiae deletion strains, locus YLR268W, strain sec22, hits give low values 0.983 | S. cerevisiae deletion strains, locus YLR320W, strain mms22, hits give low values 0.991 | S. cerevisiae deletion strains, locus YLR330W, strain CHS5, hits give low values 0.982 | S. cerevisiae deletion strains, locus YLR342W, strain FKS1 (second series), hits give low values 1.01 | S. cerevisiae deletion strains, locus YLR342W, strain FKS1, hits give low values 1.01 | S. cerevisiae deletion strains, locus YLR357W, strain rsc2, hits give low values 1 | S. cerevisiae deletion strains, locus YLR370C, strain arc18, hits give low values 1.03 | S. cerevisiae deletion strains, locus YLR371W, strain rom2, hits give low values 0.993 | S. cerevisiae deletion strains, locus YLR384C, strain iki3, hits give low values 1.02 | S. cerevisiae deletion strains, locus YLR418C, strain cdc73, hits give low values 0.98 | S. cerevisiae deletion strains, locus YML016C, strain PPZ1, hits give low values 0.981 | S. cerevisiae deletion strains, locus YML032C, strain rad52, hits give low values 1 | S. cerevisiae deletion strains, locus YML120C, strain ndi1, hits give low values 1.05 | S. cerevisiae deletion strains, locus YML124C, strain tub3, hits give low values 0.993 | S. cerevisiae deletion strains, locus YMR058W, strain fet3, hits give low values 1.03 | S. cerevisiae deletion strains, locus YMR078C, strain ctf18, hits give low values 0.975 | S. cerevisiae deletion strains, locus YMR125W, strain sto1, hits give low values 1.04 | S. cerevisiae deletion strains, locus YMR129W, hits give low values 1.02 | S. cerevisiae deletion strains, locus YMR205C, strain PFK2, hits give low values 1.01 | S. cerevisiae deletion strains, locus YMR223W, strain ubp8, hits give low values 1.02 | S. cerevisiae deletion strains, locus YMR231W, strain pep5, hits give low values 1.03 | S. cerevisiae deletion strains, locus YMR263W, strain SAP30, hits give low values 0.984 | S. cerevisiae deletion strains, locus YMR307W, strain GAS1, hits give low values 1.06 | S. cerevisiae deletion strains, locus YNL067W, strain RPL9B, hits give low values 0.973 | S. cerevisiae deletion strains, locus YNL071W, strain lat1, hits give low values 1.03 | S. cerevisiae deletion strains, locus YNL128W, strain TEP1, hits give low values 0.975 | S. cerevisiae deletion strains, locus YNL153C, strain GIM3, hits give low values 0.981 | S. cerevisiae deletion strains, locus YNL183C, strain NPR1, hits give low values 0.959 | S. cerevisiae deletion strains, locus YNL209W, strain ssb2, hits give low values 1.04 | S. cerevisiae deletion strains, locus YNL233W, strain BNI4, hits give low values 0.99 | S. cerevisiae deletion strains, locus YNL248C, strain rpa49, hits give low values 1.07 | S. cerevisiae deletion strains, locus YNL250W, strain rad50, hits give low values 0.981 | S. cerevisiae deletion strains, locus YNL271C, strain bni1, hits give low values 0.995 | S. cerevisiae deletion strains, locus YNL298W, strain CLA4, hits give low values 0.988 | S. cerevisiae deletion strains, locus YNL307C, strain MCK1, hits give low values 0.985 | S. cerevisiae deletion strains, locus YNL322C, strain KRE1 (second series), hits give low values 1.02 | S. cerevisiae deletion strains, locus YNL322C, strain KRE1, hits give low values 0.983 | S. cerevisiae deletion strains, locus YNR049C, strain mso1, hits give low values 1 | S. cerevisiae deletion strains, locus YNR052C, strain pop2, hits give low values 0.993 | S. cerevisiae deletion strains, locus YOL006C, strain TOP1, hits give low values 0.889 | S. cerevisiae deletion strains, locus YOL012C, strain htz1 1.83 | S. cerevisiae deletion strains, locus YOL147C, strain pex11, hits give low values 0.99 | S. cerevisiae deletion strains, locus YOR001W, strain rrp6, hits give low values 1.03 | S. cerevisiae deletion strains, locus YOR061W, strain CKA2, hits give low values 0.944 | S. cerevisiae deletion strains, locus YOR069W, strain VPS5, hits give low values 0.991 | S. cerevisiae deletion strains, locus YOR070C, strain gyp1, hits give low values 1.03 | S. cerevisiae deletion strains, locus YOR080W, strain dia2, hits give low values 1.02 | S. cerevisiae deletion strains, locus YOR083W, strain WHI5, hits give low values 0.98 | S. cerevisiae deletion strains, locus YOR106W, strain vam3, hits give low values 1.05 | S. cerevisiae deletion strains, locus YOR136W, strain idh2, hits give low values 0.992 | S. cerevisiae deletion strains, locus YOR144C, strain elg1, hits give low values 0.983 | S. cerevisiae deletion strains, locus YOR184W, strain ser1, hits give low values 1.03 | S. cerevisiae deletion strains, locus YOR231W, strain MKK1, hits give low values 0.967 | S. cerevisiae deletion strains, locus YOR265W, strain rbl2, hits give low values 1.03 | S. cerevisiae deletion strains, locus YOR270C, strain vph1, hits give low values 1.12 | S. cerevisiae deletion strains, locus YOR290C, strain snf2, hits give low values 1.04 | S. cerevisiae deletion strains, locus YOR316C, strain cot1, hits give low values 0.975 | S. cerevisiae deletion strains, locus YPL051W, strain arl3, hits give low values 1.02 | S. cerevisiae deletion strains, locus YPL055C, strain LGE1, hits give low values 0.984 | S. cerevisiae deletion strains, locus YPL078C, strain atp4, hits give low values 1.04 | S. cerevisiae deletion strains, locus YPL106C, strain sse1, hits give low values 1.01 | S. cerevisiae deletion strains, locus YPL240C, strain hsp82, hits give low values 1.02 | S. cerevisiae deletion strains, locus YPL241C, strain CIN2, hits give low values 0.968 | S. cerevisiae deletion strains, locus YPL256C, strain CLN2, hits give low values 0.995 | S. cerevisiae deletion strains, locus YPR119W, strain clb2, hits give low values 1 | S. cerevisiae deletion strains, locus YPR141C, strain kar3, hits give low values 0.971 | S. cerevisiae deletion strains, locus YPR163C, strain tif3, hits give low values 1 | S. cerevisiae deletion strains, locus YPR167C, strain met16, hits give low values 0.975 | S. cerevisiae deletion strains, strain wtn01, hits give low values 0.984 | S. cerevisiae strains, strain wild type, hits give low values 0.963
